The full list was thinned out, with hits kept by preference.
IL1B secr inh – qHTS for Inhibitors of Inflammasome Signaling: IL-1-beta AlphaLISA Primary Screen; THP-1 LPS/ATP IL-1B secretion, AlphaLISA, 16 h; hits give low values; hit rate 4.7% among 360,000; AID 743279, 2014; activity change, % at 57.5 µM; in the data active means activity change below about -50%; inconclusive means mostly about -30% to -49%
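THP-1 cells pretreated 1 hr with compounds (up to 57.5 uM final), then stimulated with LPS (250 ng/mL final) plus ATP (1.25 mM final); secreted IL-1B measured by AlphaLISA after 16 hr, decreased signal indicating inhibition.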
ALOX12 inh – Primary qHTS assay for inhibitors of human arachidonate 12S-lipoxygenase (ALOX12): Round 2 | purified 12hLO, xylenol orange hydroperoxide absorbance | Potency, µM (top dose mostly 108 µM), for inactives: top-dose activity change, negative = inhibition, hits mostly inhibitors | hit rate 1.1% among 580,000 | AID 1671190, 2021; further: potency means the concentration at half of the fitted maximal effect
Target sequence (P18054 whole entry, looked up): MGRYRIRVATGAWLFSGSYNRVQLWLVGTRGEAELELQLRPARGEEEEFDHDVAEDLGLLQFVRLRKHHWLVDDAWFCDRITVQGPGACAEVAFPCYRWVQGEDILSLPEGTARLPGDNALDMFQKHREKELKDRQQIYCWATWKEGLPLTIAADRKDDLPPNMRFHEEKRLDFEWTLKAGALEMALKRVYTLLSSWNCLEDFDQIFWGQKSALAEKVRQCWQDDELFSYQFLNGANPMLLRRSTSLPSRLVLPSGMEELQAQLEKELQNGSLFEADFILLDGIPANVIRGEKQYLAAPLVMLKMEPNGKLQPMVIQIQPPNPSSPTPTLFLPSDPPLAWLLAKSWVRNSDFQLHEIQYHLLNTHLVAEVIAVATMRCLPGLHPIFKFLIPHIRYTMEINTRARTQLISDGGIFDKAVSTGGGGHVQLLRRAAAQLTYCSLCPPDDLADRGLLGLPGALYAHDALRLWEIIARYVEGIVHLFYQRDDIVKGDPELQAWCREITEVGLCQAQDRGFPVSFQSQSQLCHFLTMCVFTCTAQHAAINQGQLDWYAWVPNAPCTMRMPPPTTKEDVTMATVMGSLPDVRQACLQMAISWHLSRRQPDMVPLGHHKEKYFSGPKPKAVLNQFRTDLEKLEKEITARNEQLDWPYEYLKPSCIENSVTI
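Purified human 12hLO at 150 nM in 25 mM Hepes, 0.01% Triton X-100, pH 7.0, preincubated 15 min at room temperature with compound. Reaction started with 40 uM arachidonic acid, 30 min at room temperature. Hydroperoxide measured by Fe-xylenol orange, 573/405 nm absorbance ratio.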
DT40 TDP1 no CPT – qHTS for Inhibitors of human tyrosyl-DNA phosphodiesterase 1 (TDP1): qHTS in cells in absence of CPT; Potency, µM (doses to about 46.2 µM), inactives show top-dose activity change, negative = growth inhibition, actives largely listed as inhibitors; DT40 Tdp1-/- hTDP1 cells, no CPT, ATP luminescence, 48 h; hit rate 15% among 420,000; further: potency means the concentration at half of the fitted maximal effect; nearly all actives have a fitted effect of over 55% in size
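Camptothecin absent (DMSO only). Human TDP1-complemented DT40 knockout cells, 400 cells/well, 37 °C for minimum 48 hr; ATP measured via CellTiter-Glo, 30 min dark incubation, luminescence.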
TDP1 cell CPT – qHTS for Inhibitors of human tyrosyl-DNA phosphodiesterase 1 (TDP1): qHTS in cells in presence of CPT; Potency, µM (highest dose often 46.2 µM), for inactives: at the highest dose activity change, negative = growth inhibition, hits mostly inhibitors; hit rate 12% among 420,000; chicken DT40 Tdp1-/-;hTDP1 cells + 20 nM CPT, ATP luminescence, 48 h; AID 686979, 2013; further: potency means the concentration at half of the fitted maximal effect; nearly all actives have a fitted effect of over 55% in size
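Chicken DT40 Tdp1-/- cells complemented with human TDP1, 400 cells/well, exposed to compounds plus 20 nM camptothecin for at least 48 h at 37 C; viability read as ATP content by CellTiter-Glo luminescence.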
HT1080 IDH1KD tx – qHTS for induction of synthetic lethality in tumor cells producing 2HG: qHTS for the HT-1080-IDH1KD cell line | Potency, µM (titrated, usually from 46.1 µM), for the others: at the highest dose activity, negative = toxicity, hits mostly cytotoxic | hit rate 2% among 360,000 | HT-1080 IDH1 knockdown viability, ATP luminescence, 48 h;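 further: potency means the concentration at half of the fitted maximal effect; 0% = DMSO wells and -100% = cell-free medium wells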
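Assay cells: HT-1080 with IDH1 knockdown, 750 per well, RPMI/5% FBS. Exposure: 48 h at 37 °C following 2 h pre-incubation. Read: CellTiter-Glo luminescence; fitted concentration-response, curve class assigned.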
HT1080-NT tox – qHTS for induction of synthetic lethality in tumor cells producing 2HG: qHTS for the HT-1080-NT fibrosarcoma cell line | HT-1080-NT fibrosarcoma viability, CellTiter-Glo ATP luminescence, 48 h | Potency, µM (titrated, usually from 46.1 µM), inactives show top-dose activity, negative = less viability, hits mostly cytotoxic | hit rate 1.6% among 360,000 | AID 686970, 2013;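 further: NT is the 2HG producing partner of a matched IDH1 knockdown line; potency means the concentration at half of the fitted maximal effect; 0% = DMSO-treated cells and -100% = media-only wells without cells; nearly all actives have a fitted effect of over 55% in size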
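A 48-hour cytotoxicity screen used HT-1080-NT cells plated 2 hours before compound delivery. ATP-based CellTiter-Glo luminescence measured viability, normalized to DMSO and no-cell controls.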
An asterisk follows results filed as active; [ ] = dose if it differs, or a comment. Unless noted, the call rests on the fitted dose curve; in most records, active means well fitted curve in the direction sought with a large enough effect; inconclusive means small, poorly fitted or top-dose-only effect, or another doubt; inactive means no such curve, though single readings can be large; an effect the other way counts as inactive or inconclusive. Unless noted, on the % scale 0 is the no-effect control and ±100 the full control effect.

Screening CN(C)Cc1ccccc1-c1nc(N(C)C)c2ccccc2n1 returned ALOX12 inh inconclusive, DT40 TDP1 no CPT inconclusive and TDP1 cell CPT 12µM*.
CC(C)CCNc1nc2c(c(=O)n(Cc3cccc(F)c3)c(=O)n2C)n1C was read as IL1B secr inh -19, ALOX12 inh -18%, DT40 TDP1 no CPT inconclusive, TDP1 cell CPT 26µM*, HT1080 IDH1KD tx inconclusive and HT1080-NT tox inconclusive.
Screening FC(F)(F)c1cccc(-c2cc(C3CCNCC3)[nH]n2)c1 returned IL1B secr inh inconclusive, ALOX12 inh -12%, DT40 TDP1 no CPT inconclusive, TDP1 cell CPT inconclusive, HT1080 IDH1KD tx inconclusive and HT1080-NT tox 16µM*.
`C[C@H](NC(=O)c1ccc(Cl)cc1)C(=O)OCn1nnc2ccccc2c1=O` gave IL1B secr inh 3, ALOX12 inh 160%, DT40 TDP1 no CPT -24%, TDP1 cell CPT inconclusive, HT1080 IDH1KD tx -4% and HT1080-NT tox -3%.
Screening O[C@H]1CN[C@H](c2nc(-c3ccc(OC(F)(F)F)cc3)no2)C1 returned ALOX12 inh 21%[176 µM].
`O=C(Nc1ccccc1Cl)NC1CCCCCCC1` gave IL1B secr inh -15, ALOX12 inh -18%, DT40 TDP1 no CPT 9%, TDP1 cell CPT -14%, HT1080 IDH1KD tx -1% and HT1080-NT tox 17%.
For COC(=O)C1C2CCC(C2)C1C(=O)OCC(=O)c1ccc(Cl)cc1 (stereo not drawn) the results were ALOX12 inh 3%.
Screening O=S(=O)(c1ccc(Br)cc1)N1CCCN(Cc2cccc(F)c2)CC1 returned IL1B secr inh -56*, ALOX12 inh -6%, DT40 TDP1 no CPT inconclusive, TDP1 cell CPT -10%, HT1080 IDH1KD tx -1% and HT1080-NT tox -1%.
O=C(C1CCCC1)N1CCC(Cc2nncn2CC2CC2)C1 (stereo not drawn) was read as ALOX12 inh -2%.
Cc1c(C(=O)NCc2ccc(C(F)(F)F)cc2)sc(=O)n1Cc1ccc(S(=O)(=O)N(C)C)cc1 was read as IL1B secr inh 0, ALOX12 inh 14%, DT40 TDP1 no CPT 23µM*, TDP1 cell CPT 23µM*, HT1080 IDH1KD tx -14% and HT1080-NT tox -11%.
For COc1cc(F)ccc1-c1ccc(=O)n(Cc2c(F)cccc2Cl)n1 the results were ALOX12 inh -19%.
COc1ccc(-c2nc3ccccc3o2)cc1NC(=O)C(C)Oc1ccc(Cl)cc1Cl (stereo not drawn) was read as ALOX12 inh -18%, DT40 TDP1 no CPT 23µM* and TDP1 cell CPT inconclusive.
CCOc1ccccc1CN1CCCCC12Cc1ccccc1CNC2=O (stereo not drawn) was read as ALOX12 inh 3%[6.33 µM].
`O=C(NC1CCN(Cc2ccccc2)CC1)c1ccc(Cl)cc1Cl` gave IL1B secr inh -2, ALOX12 inh 3%, DT40 TDP1 no CPT inconclusive, TDP1 cell CPT 2%, HT1080 IDH1KD tx 3% and HT1080-NT tox 4%.
Screening COc1ccccc1N(C)S(=O)(=O)c1ccc(C(=O)Nc2nc(C)cs2)cc1 returned IL1B secr inh -17, ALOX12 inh -16%, DT40 TDP1 no CPT 0.65µM*, TDP1 cell CPT 1.5µM*, HT1080 IDH1KD tx -9% and HT1080-NT tox -1%.
CC1CCCC(=C\c2ccccc2)/C1=N/O (stereo not drawn) was read as IL1B secr inh 0, ALOX12 inh -27%, DT40 TDP1 no CPT inconclusive, TDP1 cell CPT inconclusive, HT1080 IDH1KD tx -14% and HT1080-NT tox -12%.
Screening CC(C)n1nc(C(=O)N2CCCc3ccccc32)c2ccccc2c1=O returned ALOX12 inh 0%.
For O=[N+]([O-])c1ccc(/C=N/Nc2ccc(S(=O)(=O)Nc3cccc(Cl)c3)cc2[N+](=O)[O-])cc1 the results were ALOX12 inh 14%.
COc1ccc(C2CC2/C(=N/O)c2ccccc2)cc1 (stereo not drawn) was read as IL1B secr inh inconclusive, ALOX12 inh -12%, DT40 TDP1 no CPT 18µM*, TDP1 cell CPT 23µM*, HT1080 IDH1KD tx -12% and HT1080-NT tox 9%.
COc1ccc(NS(=O)(=O)c2ccc3c(c2)OCCO3)cc1OC was read as IL1B secr inh -1, ALOX12 inh -2%, DT40 TDP1 no CPT 5.8µM*, TDP1 cell CPT 7.3µM*, HT1080 IDH1KD tx inconclusive and HT1080-NT tox -25%.
For Cc1cc(N2CCN(c3ccccc3)CC2)nc(-n2nc(C)cc2C)n1 the results were IL1B secr inh -8, ALOX12 inh 17%, DT40 TDP1 no CPT 5.2µM*, TDP1 cell CPT 4.6µM*, HT1080 IDH1KD tx 1.1µM* and HT1080-NT tox 0.71µM*.
CCN(c1ccccc1)S(=O)(=O)c1nnc(NC(=O)C2CCCCC2)s1 was read as ALOX12 inh -22%, DT40 TDP1 no CPT -1% and TDP1 cell CPT 3%.
Screening O=C1C2CC=CCC2C(=O)N1c1ccc(N2CCN(c3ccccn3)CC2)c([N+](=O)[O-])c1 (stereo not drawn) returned IL1B secr inh 6, ALOX12 inh -13%, DT40 TDP1 no CPT 16µM*, TDP1 cell CPT inconclusive, HT1080 IDH1KD tx 2% and HT1080-NT tox inconclusive.
O=S(=O)(Nc1nc(-c2ccco2)c(-c2ccco2)s1)c1ccc(F)cc1F was read as IL1B secr inh 11, ALOX12 inh 7.9µM*, DT40 TDP1 no CPT -18%, TDP1 cell CPT -18%, HT1080 IDH1KD tx 3% and HT1080-NT tox 10%.
`CCCNC(=O)[C@H]1O[C@@H]1C(=O)N[C@H](C(=O)N1CCC[C@H]1C(=O)OC)[C@@H](C)CC` gave ALOX12 inh 9%, DT40 TDP1 no CPT 2.4µM* and TDP1 cell CPT 1.9µM*.
`CCc1ccc(NC(=O)C2CCN(S(=O)(=O)c3ccc4c(c3)CC(C)N4C(C)=O)CC2)cc1` (stereo not drawn) gave IL1B secr inh 23, ALOX12 inh 29%, DT40 TDP1 no CPT 10µM*, TDP1 cell CPT 16µM*, HT1080 IDH1KD tx -1% and HT1080-NT tox -3%.
CCOC(=O)c1sc(Nc2ccccc2)nc1C(F)(F)F was read as ALOX12 inh 40µM*.
